Rows were chosen to be rich in hits. Some 3.6% of all compounds tested hit in one or more screens of this group.
esBAF inh: SWI/SNF esBAF complex inhibition | mouse ES cells, Bmi1-luciferase knock-in reporter, 24 h; 100% = twice the neutral-well signal | reporter increase, % at 12.5 µM | 350,000 compounds, 2% hits | AID 602393; in the data active = activation above about 40%; inconclusive = no clear call, values can overlap the other calls;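 also: a rise in the Bmi1 reporter signal indicates esBAF inhibition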
APOBEC3A inh: blocks human APOBEC3A ssDNA deamination; AID 493011; inhibition, % at 20 µM; recombinant A3A, FAM/TAMRA ssDNA deamination fluorescence; 330,000 compounds, 0.41% hits;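 active = at least 40% inhibition at 20 µM here, with at most 30% in a related deaminase screen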
Target sequence (P31941 whole entry, looked up): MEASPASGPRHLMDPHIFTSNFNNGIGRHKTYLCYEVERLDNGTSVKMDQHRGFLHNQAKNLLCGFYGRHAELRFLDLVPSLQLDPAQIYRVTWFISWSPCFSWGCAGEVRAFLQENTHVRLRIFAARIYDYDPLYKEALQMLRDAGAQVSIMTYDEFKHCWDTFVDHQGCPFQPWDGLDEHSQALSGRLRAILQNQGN
PHOSPHO1 block: blocks human PHOSPHO1 phosphatase activity; Q8TCT1; 290,000 compounds, 1.1% hits; AID 1565; inhibition, % at 13.3 µM; recombinant PHOSPHO1, absorbance phosphatase assay; in the data active = inhibition above about 60%
Target sequence (Q8TCT1 whole entry, looked up): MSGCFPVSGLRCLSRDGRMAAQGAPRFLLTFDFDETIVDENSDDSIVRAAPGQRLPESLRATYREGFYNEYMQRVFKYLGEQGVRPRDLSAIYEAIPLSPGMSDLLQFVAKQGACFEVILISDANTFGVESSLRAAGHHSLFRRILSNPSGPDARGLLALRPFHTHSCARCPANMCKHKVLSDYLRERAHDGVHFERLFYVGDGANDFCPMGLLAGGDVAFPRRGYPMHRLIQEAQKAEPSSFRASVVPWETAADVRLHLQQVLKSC
MITF TRPM1 HTS: activators of MITF-driven TRPM1 promoter activity in SK-MEL-5 cells | AID 588334 | SK-MEL-5 TRPM1-promoter luciferase, 24 h; % of positive control, neutral wells = 0 | 300,000 compounds, 0.75% hits | activation, % at 12.5 µM;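 active = mean activation of at least 80% with every replicate also reaching 80%; inconclusive = mean reaches 80% but some replicate falls short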
Wnt act: activates Wnt/beta-catenin signaling in a reporter cell assay; activation, % at 9.35 µM; activator, plate reader; AID 743398; 300,000 compounds, 1.2% hits; in the data active = activation above about 30%, passing the limit was not always enough; inconclusive = no clear call, values can overlap the other calls
A3G deaminase: inhibitors of human APOBEC3G DNA deaminase. recombinant A3G, ssDNA deamination FAM/TAMRA fluorescence. AID 493012. 330,000 compounds, 0.28% hits. Q9HC16. inhibition, % at 20 µM;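 active = inhibition of at least 40% at 20 µM, with no more than 30% in the related APOBEC3A deaminase screen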
Hits are given with their value; . = inactive; ? = inconclusive; / = no result given.

SMILES	esBAF inh	APOBEC3A inh	PHOSPHO1 block	MITF TRPM1 HTS	Wnt act	A3G deaminase
CCOC(=O)C1=C(C)N=C2SC(C(=O)OC)=CC(=O)N2C1c1cccc(OC)c1 (stereo not drawn)	.	.	.	.	/	.
CCOC(=O)C1=C(C)N=c2s/c(=C/c3ccco3)c(=O)n2C1c1cccc(OC)c1 (stereo not drawn)	/	.	66.2	/	/	.
O=C(Nc1ccccc1Cl)NC1CCCCCCC1	59	.	.	.	.	.
Cc1ccc(S(=O)(=O)N(C)CC(=O)Nc2cc(C)ccn2)cc1	66	.	/	.	38	.
Cc1ccccc1-c1nnc(SCc2ccccc2F)o1	?	.	.	/	/	.
Cc1ccc(S(=O)(=O)N2C[C@@H](O)COC[C@@H]3O[C@H](CC(=O)N[C@H]4CCN(Cc5ccccc5)C4)CC[C@H]32)cc1	.	/	/	/	/	/
NC(=O)c1cc([N+](=O)[O-])ccc1NCc1cccc2ccccc12	.	.	/	.	.	.
C=C(C)c1sc(-c2ccccc2)nc1C	/	.	/	/	.	.
COc1cc(C(c2nnnn2C(C)(C)C)N2CCN(c3nc4ccccc4s3)CC2)ccc1O (stereo not drawn)	.	.	61	.	.	.
CN1CCN(C(=O)C[C@@H]2C[C@H]3c4cc(NC(=O)Nc5ccccc5)ccc4O[C@H]3[C@H](CO)O2)CC1	.	/	/	/	/	/
CN(C)C(=O)c1ccc(-c2ccc([C@@H]3[C@@H](CO)N4CCCCN(Cc5cccnc5)C[C@H]34)cc2)cc1	.	/	/	/	/	/
CNC[C@H]1OCCCC[C@@H](C)Oc2ccc(NC(=O)Nc3ccccc3)cc2C(=O)N([C@H](C)CO)C[C@@H]1C	.	/	/	/	/	/
C[C@H](CO)N1C[C@H](C)[C@H](CN(C)C)Oc2ccc(NC(=O)C3CC3)cc2CC1=O	.	/	/	/	/	/
COc1ccccc1CNC(=O)C[C@@H]1CC[C@H](NC(C)=O)[C@@H](CO)O1	.	/	/	/	/	/
Cc1nc2ccc(NC(=O)N(C(C)C)C(C)C)cc2s1	44.4	.	.	/	/	.
COc1ccc(N=Cc2sc(O)c3ccccc23)cc1	82	.	.	.	34	.
OCCc1ccc(-c2ccc(Cl)cc2)o1	51.6	.	.	.	.	.
O=C(CCc1ccccc1)Nc1ccc(Cl)cn1	43	.	.	.	/	.
O=C(Nc1ccc(F)cc1Cl)c1ccc2c(=O)n3c(nc2c1)CCC3	?	.	/	102	.	.
CCOC(=O)c1cn(CC(=O)Nc2cccc(F)c2)nn1	/	.	.	.	.	.
COc1ccc(CCC(=O)Nc2cc(Cl)ccc2N2CCN(C)CC2)cc1	/	.	.	/	/	.
O=C(CN(C(=O)Cn1nnc(-c2ccc(F)cc2)n1)c1ccc(F)c(Cl)c1)NCC1CCCO1 (stereo not drawn)	/	.	.	.	41	.
Cc1ccc(C(=O)NCCc2ccccc2)cc1S(=O)(=O)N1CCOCC1	68.1	.	/	.	.	.
O=C(Nc1nccs1)c1ccc(-c2ccccc2Cl)o1	/	.	.	.	?	.
O=C(Nc1ccc2c(c1)OCCO2)c1cc2sccc2n1Cc1ccc(F)cc1	.	.	.	.	.	.
SMILES	esBAF inh	APOBEC3A inh	PHOSPHO1 block	MITF TRPM1 HTS	Wnt act	A3G deaminase
COC(=O)C[C@H]1CC[C@H]2[C@@H](COc3ccc(NC(=O)NC(C)C)cc3C(=O)N2C)O1	.	/	/	/	/	/
O=C(Nc1ccc2c(c1)OCCO2)c1ccccc1Cl	.	/	/	/	40	/
Cc1cc2ncn(C(=O)c3ccc4c(c3)OCO4)c2cc1C	.	.	.	.	.	.
C[C@@H]1CCCCO[C@H](CN(C)S(=O)(=O)c2ccc(Cl)cc2)[C@@H](C)CN([C@H](C)CO)C(=O)c2cc(NS(=O)(=O)c3cn(C)cn3)ccc2O1	.	/	/	/	/	/
FC(F)(F)c1cc(-c2ccccc2)nc(N2CCCCCC2)n1	.	.	.	/	.	.
CSc1ccccc1OCc1cc(C(=O)N(C)Cc2ccc3nsnc3c2)no1	.	.	.	.	35.0	.
O=C(O)c1ccccc1NN=C1CCCCC1	83.0	.	.	.	.	.
CC(=O)Oc1ccc(Oc2ccc(-c3noc(C)n3)cc2)cc1	.	.	.	/	48.1	.
Cc1cccc(-c2nnc(NC(=O)c3cccs3)s2)c1	47	.	.	.	.	.
O=C(Nc1nccs1)c1cc2c(s1)-c1ccccc1OC2	103	.	.	.	?	.
CC(C)(C)c1cn(-c2ccccc2)c(=S)[nH]1	.	.	76	/	/	.
Cc1cccc(Nc2nc3c(s2)CCCC3)c1	/	/	.	103	65	/
Cc1ccc(S(=O)(=O)N[C@@H]2CC[C@@H](CC(=O)NCCN3CCCCC3)O[C@H]2CO)cc1	.	/	/	/	/	/

Screening results: PubChem BioAssay, several laboratories
